According to PubChem BioAssay (NCI):
The panel holds about 79,000 compounds, 15% with a hit somewhere; the sample as a whole holds those more often. Activity calls are given as the source filed them. No stated cut-off is given here; in the data, active means growth inhibition above about 70%; inactive means the rest.

Experiments:
[1] = NCI Yeast Anticancer Drug Screen. Data for the rad50 strain (AID 155);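 further: 0% = growth of vehicle-only cultures of the same strain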; conditions: S. cerevisiae rad50 strain growth inhibition, active compounds read high
Procedure, shortened: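 Genetically altered yeast (DNA repair pathway); compound treatment; growth inhibition vs vehicle ctrl.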

[2] = NCI Yeast Anticancer Drug Screen. Data for the mec2-1 strain (AID 157); conditions: S. cerevisiae mec2-1 strain, active compounds read high
Procedure, shortened: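 Each compound was tested on mec2-1 yeast, a strain altered in DNA damage repair or cell cycle control. Growth inhibition is reported relative to vehicle.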

[3] = NCI Yeast Anticancer Drug Screen. Data for the sgs1 mgt1 strain (AID 161);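 further: 0% = growth of cultures given vehicle only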; conditions: S. cerevisiae sgs1 mgt1 strain, active compounds read high
Procedure, shortened: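 Read-out: growth inhibition vs vehicle controls. Cells: mutant yeast strain deficient in DNA damage repair.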

[4] = NCI Yeast Anticancer Drug Screen. Data for the cln2 rad14 strain (AID 165);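 further: 0% = growth equal to vehicle treated cultures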; conditions: S. cerevisiae cln2 rad14 strain, active compounds read high
Procedure, shortened: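 Test compounds were added to cln2 rad14 yeast cultures; inhibition of growth was then determined by comparison with vehicle treatment.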

[5] = NCI Yeast Anticancer Drug Screen. Data for the bub3 strain (AID 167); conditions: S. cerevisiae bub3 mutant strain, active compounds read high
Procedure, shortened: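 Yeast carrying a defined mutation is treated with each compound, and growth is compared with that of vehicle-exposed cells to give inhibition.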

[6] = NCI Yeast Anticancer Drug Screen. Data for the mlh1 rad18 strain (AID 175); conditions: S. cerevisiae mlh1 rad18 strain growth inhibition, active compounds read high
Procedure, shortened: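 Inhibition values reflect reduced growth of mutant yeast versus vehicle-treated controls following compound exposure; the mutations affect DNA damage repair.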

[7] = at 5.0 µM (retest, dose inferred, filed as 0.5)
[8] = at 50.0 µM (retest, dose inferred, filed as 5.0)

Measured: growth inhibition

COC(=O)c1ccc2ccccc2c1
active: [5]; at 50.0 µM 80.2%
inactive: [1]; [7] 5% | [1]; [8] 15% | [1]; at 50.0 µM 47% | [2]; [7] -1% | [2]; [8] 4% | [2]; at 50.0 µM 28.1% | [3]; [7] 1% | [3]; [8] 4% | [3]; at 50.0 µM 22.4% | [4]; [7] 2% | [4]; [8] -4% | [4]; at 50.0 µM 24.6% | [5]; [7] 5% | [5]; [8] 29% | [6]; [7] 5% | [6]; [8] 11% | [6]; at 50.0 µM 34.3%

CCC[CH2][Sn]([CH2]CCC)([O]C(=O)C(OC)c1ccccc1)[O]C(=O)C(OC)c1ccccc1 (stereo not given)
active: [1]; [8] 97% | [1]; at 50.0 µM 89% | [2]; [8] 96% | [2]; at 50.0 µM 88.3% | [3]; [8] 96% | [3]; at 50.0 µM 84% | [4]; [8] 96% | [4]; at 50.0 µM 88.8% | [5]; [7] 77% | [5]; [8] 98% | [5]; at 50.0 µM 92% | [6]; [8] 98% | [6]; at 50.0 µM 88.3%
inactive: [1]; [7] 44% | [2]; [7] 40% | [3]; [7] 44% | [4]; [7] 36% | [6]; [7] 57%

OCN(CO)c1ccc2c(c1)Cc1cc(F)ccc1-2
active: [1]; [8] 97% | [1]; at 50.0 µM 92.8% | [2]; [8] 99% | [2]; at 50.0 µM 86.2% | [3]; [8] 97% | [4]; [8] 97% | [4]; at 50.0 µM 96.5% | [5]; [8] 97% | [5]; at 50.0 µM 90.9% | [6]; [8] 98% | [6]; at 50.0 µM 97.8%
inactive: [1]; [7] 34% | [2]; [7] -19% | [3]; [7] 41% | [3]; at 50.0 µM 51.2% | [4]; [7] 1% | [5]; [7] -5% | [6]; [7] 59%

O=C(O)c1cc2ccc(Cl)cc2c2c1C(=O)c1cc(Cl)ccc1-2
active: [1]; at 50.0 µM 90.3% | [3]; at 50.0 µM 82.5% | [4]; at 50.0 µM 77.3% | [5]; at 50.0 µM 82% | [6]; at 50.0 µM 84.5%
inactive: [1]; [7] 12% | [1]; [8] 50% | [2]; [7] 0% | [2]; [8] 33% | [2]; at 50.0 µM 57.5% | [3]; [7] -2% | [3]; [8] 35% | [4]; [7] -3% | [4]; [8] 39% | [5]; [7] -2% | [5]; [8] 33% | [6]; [7] -4% | [6]; [8] 46%

O=C(/C=C/c1ccccc1)c1cc2c(cc1O)OCO2
inactive: [1]; [7] -6% | [1]; [8] 17% | [1]; at 50.0 µM 29.6% | [2]; [7] -5% | [2]; [8] 3% | [2]; at 50.0 µM -3.2% | [3]; [7] -16% | [3]; [8] 9% | [3]; at 50.0 µM 22.9% | [4]; [7] 2% | [4]; [8] 31% | [4]; at 50.0 µM 13.8% | [5]; [7] 3% | [5]; [8] 37% | [5]; at 50.0 µM 18.8% | [6]; [7] -16% | [6]; [8] -1% | [6]; at 50.0 µM 31.5%

CNS(=O)(=O)c1ccccc1C=C(c1ccccc1)c1ccccc1
inactive: [1]; [7] 2% | [2]; [7] -12% | [3]; [7] 4% | [4]; [7] 2% | [4]; at 50.0 µM 65.8% | [5]; [7] -11% | [6]; [7] -2%
active: [1]; [8] 90% | [1]; at 50.0 µM 93.1% | [2]; [8] 93% | [2]; at 50.0 µM 86.2% | [3]; [8] 93% | [3]; at 50.0 µM 94% | [4]; [8] 89% | [5]; [8] 92% | [5]; at 50.0 µM 81.8% | [6]; [8] 91% | [6]; at 50.0 µM 94.1%

COc1ccc2c(Cc3ccc(O)cc3)cncc2c1O
active: [4]; at 50.0 µM 91.8% | [5]; at 50.0 µM 71.5% | [6]; at 50.0 µM 97.6%
inactive: [1]; [7] -1% | [1]; [8] 6% | [1]; at 50.0 µM 8.65% | [2]; [7] -8% | [2]; [8] 26% | [2]; at 50.0 µM 51.5% | [3]; [7] -3% | [3]; [8] 16% | [3]; at 50.0 µM -7.15% | [4]; [7] 5% | [4]; [8] 4% | [5]; [7] -5% | [5]; [8] -4% | [6]; [7] 6% | [6]; [8] 27%

CN(NC(=O)/C(=C/c1ccc2c(c1)OCO2)NC(=O)c1ccccc1)c1ccnc2cc(Cl)ccc12
active: [1]; at 50.0 µM 89.7% | [3]; at 50.0 µM 78% | [5]; at 50.0 µM 72.2% | [6]; at 50.0 µM 87.7%
inactive: [1]; [7] -7% | [1]; [8] -10% | [2]; [7] -15% | [2]; [8] -2% | [2]; at 50.0 µM 46% | [3]; [7] -9% | [3]; [8] -15% | [4]; [7] 22% | [4]; [8] 11% | [4]; at 50.0 µM 55.6% | [5]; [7] 8% | [5]; [8] 33% | [6]; [7] 10% | [6]; [8] 11%

O=[N+]([O-])c1cc(Br)cc(Br)c1O
active: [4]; at 50.0 µM 82.7% | [5]; at 50.0 µM 75.8%
inactive: [1]; [7] -2% | [1]; [8] 19% | [1]; at 50.0 µM 61.6% | [2]; [7] 18% | [2]; [8] 45% | [2]; at 50.0 µM 49.6% | [3]; [7] 10% | [3]; [8] 38% | [3]; at 50.0 µM 40.4% | [4]; [7] 20% | [4]; [8] 41% | [5]; [7] -7% | [5]; [8] 30% | [6]; [7] 2% | [6]; [8] 56% | [6]; at 50.0 µM 68.4%

CC1=CC(C)C(C)N(CCNC(=O)Nc2ccccc2)c2ccccc21 (stereo not given)
active: [1]; at 50.0 µM 77.2% | [2]; at 50.0 µM 80.9% | [3]; [8] 71% | [3]; at 50.0 µM 80.6% | [4]; [8] 80% | [4]; at 50.0 µM 75.5% | [5]; [8] 75% | [5]; at 50.0 µM 84.2% | [6]; at 50.0 µM 70.2%
inactive: [1]; [7] 17% | [1]; [8] 51% | [2]; [7] 16% | [2]; [8] 33% | [3]; [7] 14% | [4]; [7] 22% | [5]; [7] -14% | [6]; [7] 14% | [6]; [8] 66%
